In the library only some 13% were active in any assay of this set; here they are far more common.
CHOP inhibitor: blocks CHOP induction under ER stress. CHO-K1 CHOP-promoter luciferase, tunicamycin-induced, 15-18 h. inhibition, % at 10 µM. hit rate 3.8% among 220,000. AID 2732;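 active = compounds that reduced the stress-induced luciferase reporter signal by more than about 70% of percent inhibition, limit read from the data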;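 note: 0% = tunicamycin plus vehicle and 100% = wells without tunicamycin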
L major viab: reduces viability of Leishmania major promastigotes; resazurin fluorescence viability; inhibition, % at 10 µM; hit rate 9% among 200,000; AID 1063; in the data active = inhibition above about 50%;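 note: promastigotes grown with compound for 44 hours at 28 °C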
RAM network inh: blocks the yeast RAM network; inhibition, % at 50 µM; S. cerevisiae dse1pr::URA3 reporter, 5-FOA growth OD615, 2 d; analog-sensitive cbk1-as2 kinase mutant strain; AID 868; hit rate 1.8% among 190,000;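 active = inhibition above a set limit, 3 SD over mean compound inhibition, cut at about 8.4% in these data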;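 note: 0% = DMSO-only wells with no growth and 100% = 10 µM 1-NA-PP1 full growth; inhibition rescues growth on 5-FOA so higher OD means more RAM inhibition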
WT yeast gro inh: growth inhibition of WT yeast, mitochondrial fusion screen; inhibition, % at 10 µM; hit rate 2.1% among 190,000; mitochondrial fusion phenotypic screen, WT strain; in the data active = inhibition above about 58%; tested in S. cerevisiae
* hit, by the source's call; · = not tested or not shown.

SMILES	CHOP inhibitor	L major viab	RAM network inh	WT yeast gro inh
CCN(CC)C(=O)CSc1nc2ccc(NC(=O)CSc3nnc(COc4ccccc4C)n3C)cc2s1	56.3	-4.8	6.1	39.7
O=C(CCn1c(=O)c2sccc2n(CC(=O)OCc2ccccc2)c1=O)NCc1ccccc1	-17.7	-6.4	11.3*	6.4
O=C(CS(=O)c1ccc(C(F)(F)F)cc1[N+](=O)[O-])Oc1ccccc1 (stereo not given)	88.0*	-5.3	1.1	1.9
CCOC(=O)C12CC1/C(=N/O)c1ccccc1O2 (stereo not given)	-21.6	·	·	·
COc1ccccc1N1CCN(C(=O)/C=C/c2ccc(C)cc2)CC1	29.2	54.5*	-1.8	-10.3
CCC(=O)NC(=S)NNC(=O)COc1ccc(Br)cc1	25.8	74.3*	-1.3	23.9
O=C1CC(c2cc(F)ccc2F)c2cc3c(cc2N1)CCC3 (stereo not given)	71.3*	18.1	3.6	-3.8
Oc1ccc(Cl)cc1CNc1ccc(Br)cn1	·	10.0	0.8	10.2
CC(C)(C)c1ccc(OCC(=O)N2CCCCCC2)c(Br)c1	50.3	27.4	-1.4	67.6*
O=C(N/N=C/C=C/c1cccc([N+](=O)[O-])c1)C(O)c1ccccc1 (stereo not given)	17.3	-9.1	1.6	4.7
CC[C@@H](C(=O)n1nc(C)cc1C)[C@H](NS(=O)(=O)c1ccc(C)cc1)c1ccccc1	25.9	11.4	10.0*	-11.4
CCC(=O)NC(=S)Nc1cccc(-c2nc3ncccc3o2)c1	9.5	2.5	2.0	17.4
C/C(=N\NC(=O)NC1CCCCC1)C1CCCCC1	40.3	95.3*	1.4	-0.2
CCN(CC)c1c([N+](=O)[O-])c(=O)n(CC)c2ccccc12	30.9	·	·	·
O=C(CN1CCN(Cc2ccccc2)CC1)N/N=C/c1cccnc1	9.6	·	·	·
CC1CC(C)(C)NC(=S)N1CC(=O)NCc1ccccc1Cl (stereo not given)	22.1	76.9*	1.1	-4.8
Cc1ccc(C)c(C(=O)CSc2n[nH]c(-c3ccncc3)n2)c1	4.5	10.2	0.3	-13.9
Cc1ccc(-n2c(C)nnc2SCC(=O)NNC(=O)c2ccco2)cc1	21.7	-12.0	2.2	1.7
COc1cc(CNC2CCCC2)cc(Cl)c1OCc1ccc(F)cc1	67.1	100.5*	2.9	36.9
CCN1CCN(Cc2ccc(NC(=O)c3ccc(C)c(NC(=O)c4nccn4C)c3)cc2C(F)(F)F)CC1	54.9	·	·	·
Cc1cc(-c2c(C)[nH]n(-c3ccccc3)c2=O)n[nH]1	-28.6	1.3	-0.2	-5.5
Nc1cccc(C2=Nc3cccc4cccc(c34)N2)c1	-0.9	0.3	7.1	37.8
CCc1cc(-c2n[nH]c(=S)n2-c2ccccc2C)cs1	50.9	-3.8	1.5	60.2*
CC[n+]1c(/C=C/N(C)c2ccccc2)oc2ccc(Cl)cc21	6.6	99.5*	2.5	17.2
O=C(Oc1cccc(C(=S)N2CCCCC2)c1)c1ccccc1	6.0	-5.6	3.2	60.1*
SMILES	CHOP inhibitor	L major viab	RAM network inh	WT yeast gro inh
CCOc1ccccc1N1CCN(Cc2c(C)n(C)n(-c3ccccc3)c2=O)CC1	4.5	-8.5	0.7	-18.6
Cc1cc(NS(=O)(=O)c2ccc(NC(=S)NC(=O)c3ccccc3)cc2)no1	2.4	65.7*	1.3	5.7
O=C(CN1C(=O)/C(=C\c2ccc(F)cc2)Oc2ccccc21)N1CCN(c2ccccn2)CC1	89.5*	-1.8	-0.3	1.2
CC(C)=CCCC(C)CN1CCC(N2CCC(C(=O)N3CCCC3)CC2)CC1 (stereo not given)	22.2	73.4*	-0.4	6.4
COc1ccc(-c2cc3ccccc3[nH]2)cc1	17.1	·	·	·
Cc1cc(C)cc(N(C(=O)CNS(=O)(=O)c2ccccc2)C(C(=O)NCc2ccccc2)c2ccc(C)o2)c1 (stereo not given)	50.7	54.9*	4.2	17.5
Cc1nnc(SCc2c(Cl)cccc2[N+](=O)[O-])s1	23.2	80.0*	0.9	-2.8
CCOc1ccc(NC(=O)CC(c2ccccc2)c2ccc(F)cc2)cc1 (stereo not given)	22.5	1.5	4.4	-5.5
CCc1ccc(-c2cc(C(=O)N/N=C/c3ccccn3)[nH]n2)cc1	40.4	74.0*	5.2	-11.0
CCN(Cc1ccccc1)C(c1ccc(C(F)(F)F)cc1)c1nnnn1C(C)(C)C (stereo not given)	42.1	28.3	11.4*	72.8*
Cc1ccc(NC(/C=C/N(C)C)=C/C(=O)C(F)(F)F)c(C)c1	0.9	30.2	-0.6	80.3*
O=C(Nc1ccc2c(c1)OCO2)N1CCN(c2ncc(C(F)(F)F)cc2Cl)CC1	51.4	68.1*	2.9	18.1
COc1ccc(CNC(=O)CN(c2ccccc2)S(=O)(=O)N(C)C)cc1	4.6	0.2	0.1	7.4
Cc1ccc(NCc2nnc(SCC(=O)OC3CCCCC3)o2)c(C)c1	43.5	5.4	4.2	-1.7
COc1ccc(/C=N/Nc2nc(Nc3ccccc3)nc(N3CCCC3)n2)cc1[N+](=O)[O-]	83.5*	-1.9	2.5	8.9
Cc1ccc(C)c(N2CCN(C(=O)C34CC5CC(C3)CC(n3nnc(C)n3)(C5)C4)CC2)c1	29.1	·	·	·
COc1ccc(C[C@H]2c3cc(O)c(OC)cc3CC[N+]2(C)[O-])cc1O (stereo not given in full)	-11.2	·	·	·
Cc1ccc(NC(=S)N=Nc2c(O)[nH]c3ccccc23)cc1	68.8	90.6*	8.3	45.6
CCN(CC)S(=O)(=O)c1cc(C(=O)n2cccn2)c(Cl)cc1Cl	-24.7	-3.3	0.3	4.0
O=C(Nc1ccc(S(=O)(=O)N2CCOCC2)cc1)c1cc(-c2cc(Cl)ccc2O)n[nH]1	2.4	·	·	·
Cc1nc(N2CCCCC2C)c2c(C)c(C(=O)Nc3cccc(C(F)(F)F)c3)sc2n1 (stereo not given)	79.6*	67.1*	4.2	68.1*
CC(NCc1cccc(OCc2ccccc2)c1)C(O)c1ccccc1 (stereo not given)	-8.7	100.4*	0.3	43.8
O=C(/C=C/c1ccccc1Cl)N1CCN(c2ncccn2)CC1	0.9	58.9*	0.0	-7.1
Cc1ccc(Nc2nc(=O)c3cccnc3s2)c(Br)c1	-19.7	·	·	·
CCCc1cc(C(=O)NC2CCCCC2)no1	0.0	-6.1	0.0	-7.0
SMILES	CHOP inhibitor	L major viab	RAM network inh	WT yeast gro inh
CCCOc1ccc2c3c(c(=O)oc2c1OCCC)CCCC3	38.5	54.4*	3.8	6.6
CCOC(=O)NC(c1ccc(C(C)C)cc1)C(Cl)(Cl)Cl (stereo not given)	47.5	25.5	2.9	68.7*
CC(CO)Nc1nc(SCc2ccccc2)nc2sc3c(c12)CCC3 (stereo not given)	41.6	-2.2	0.8	75.1*
Oc1c(CN2CCCCC2)cc(Br)c2cccnc12	·	100.5*	-1.0	42.0
CCC(c1nnnn1Cc1ccco1)N(Cc1ccccc1OC)Cc1cc2cc(C)ccc2[nH]c1=O (stereo not given)	39.1	2.7	2.8	0.6
COc1cc(C(C)=O)ccc1OC(=O)c1cc2cccc(OC)c2oc1=O	2.6	-1.9	1.8	3.3
O=C(Cn1nc(Cc2cccnc2)c2ccccc2c1=O)NCc1ccc(F)cc1	18.0	-8.2	1.2	-5.2
CC(=O)N1CCCC1(C(=O)O)c1ccccc1 (stereo not given)	-8.8	·	·	·
Cc1ccccc1NC(=S)N(Cc1cccnc1)Cc1ccco1	-9.5	96.9*	0.8	-7.8
CCOc1ccc(-n2c(-c3ccc(OC)cc3)c[n+]3c2CCCCC3)cc1	45.6	100.3*	1.6	12.0
CS(=O)c1ccccc1-c1nc(-c2cc(C(F)(F)F)cc(C(F)(F)F)c2)no1 (stereo not given)	82.2*	5.7	4.2	-1.6
CNC(=S)N/N=C/c1cc(Br)cc(Br)c1O	-5.6	-7.0	1.5	31.3

Source: PubChem BioAssay
